Data: PubChem BioAssay (NCATS)
Inconclusive results are not listed. The source made the active and inactive calls. The call rests on the fitted dose curve; in most records, active means well fitted cell-killing curve with a large enough effect; inconclusive means small, poorly fitted or top-dose-only effect, or effect the other way; inactive means flat fitted curve, though single readings scatter. Where a SMILES comes first, the peptide text is derived from it. The star is where a group is joined. AMC = Cc1cc(=O)oc2cc(N*)ccc12; Cbz = O=C(OCc1ccccc1)*

Assays:
Assay in all cases: Primary qHTS to identify gynecologic anti-cancer compounds using libraries of approved drugs and bioactive compounds (AID 1345084); further: nearly all actives have a fitted effect of over 55% in size
C33A = details: Gynecologic cancer cell panel viability, ATPlite luminescence, 48 h; series mostly up to 57.5 µM
In short: (§1)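 48 h compound exposure at 37 C, 5% CO2; five-point qHTS. ATPlite luminescence readout of cell ATP.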

CAOV3 = details: Gynecologic cancer cell panel viability, ATPlite luminescence, 48 h; series mostly up to 57.5 µM
In short: as §1

CASKI = details: Gynecologic cancer cell panel viability, ATPlite luminescence, 48 h; series mostly up to 57.5 µM
In short: as §1

Es-2 = details: Gynecologic cancer cell panel viability, ATPlite luminescence, 48 h; series mostly up to 57.5 µM
In short: as §1

HeLa = details: Gynecologic cancer cell panel viability, ATPlite luminescence, 48 h; series mostly up to 57.5 µM
In short: as §1

Hek293T = details: Gynecologic cancer cell panel viability, ATPlite luminescence, 48 h, control line for the selectivity index; series mostly up to 57.5 µM
In short: as §1

JEG-3 = details: Gynecologic cancer cell panel viability, ATPlite luminescence, 48 h; series mostly up to 57.5 µM
In short: as §1

OV90 = details: Gynecologic cancer cell panel viability, ATPlite luminescence, 48 h; series mostly up to 57.5 µM
In short: as §1

PA-1 = details: Gynecologic cancer cell panel viability, ATPlite luminescence, 48 h; series mostly up to 57.5 µM
In short: as §1

SKOV3 = details: Gynecologic cancer cell panel viability, ATPlite luminescence, 48 h; series mostly up to 57.5 µM
In short: as §1

Tov-21-G = details: Gynecologic cancer cell panel viability, ATPlite luminescence, 48 h; series mostly up to 57.5 µM
In short: as §1

Tov112D = details: Gynecologic cancer cell panel viability, ATPlite luminescence, 48 h; series mostly up to 57.5 µM
In short: as §1
On the % scale 0 is the no-effect control and ±100 the full control effect.

COC(=O)C1=COC(OC2OC(CO)C(O)C(O)C2O)C2C(C)C(OC(=O)/C=C/c3ccc(O)cc3)C(O)C12 (configuration not stated)
inactive: Potency (C33A) | Potency (CAOV3) | outcome (CASKI) | Potency (Es-2) | Potency (HeLa) | Potency (Hek293T) | Potency (JEG-3) | Potency (OV90) | Potency (PA-1) | Potency (SKOV3) | Potency (Tov-21-G) | Potency (Tov112D)

O=C(O)[C@H]1Cc2ccccc2CN1
inactive: activity change, negative = cytotoxicity (C33A) -12.5% [at 6.55 µM] | activity change, negative = cytotoxicity (CAOV3) 20.2% [at 6.55 µM] | activity change, negative = cytotoxicity (CASKI) -0.242% [at 6.55 µM] | activity change, negative = cytotoxicity (Es-2) -0.653% [at 6.55 µM] | activity change, negative = cytotoxicity (HeLa) 1.2% [at 6.55 µM] | activity change, negative = cytotoxicity (Hek293T) 13.1% [at 6.55 µM] | activity change, negative = cytotoxicity (JEG-3) 1.96% [at 6.55 µM] | activity change, negative = cytotoxicity (OV90) 0.2% [at 6.55 µM] | activity change, negative = cytotoxicity (PA-1) 3.48% [at 6.55 µM] | activity change, negative = cytotoxicity (SKOV3) 14.2% [at 6.55 µM] | activity change, negative = cytotoxicity (Tov-21-G) 4.78% [at 6.55 µM] | activity change, negative = cytotoxicity (Tov112D) 19.2% [at 6.55 µM]

CC1(C)CC[C@]2(C(=O)O[C@@H]3O[C@H](CO)[C@@H](O)[C@H](O)[C@H]3O)[C@H](O)C[C@]3(C)C(=CCC4[C@@]5(C)CC[C@H](O[C@@H]6OC[C@@H](O)[C@H](O)[C@H]6O)[C@@](C)(C(=O)O)C5CC[C@]43C)[C@@H]2C1 (some centres not stated)
inactive: Potency (C33A) | Potency (CAOV3) | outcome (CASKI) | Potency (Es-2) | Potency (HeLa) | Potency (Hek293T) | Potency (JEG-3) | Potency (OV90) | Potency (PA-1) | Potency (SKOV3) | Potency (Tov-21-G) | Potency (Tov112D)

CC1=C2C[C@H]3OC(=O)[C@H](O)[C@@]4(O)[C@@H](C)[C@@H](O)[C@H](O)C([C@@]2(C)[C@H](O)[C@@H](O)C1)[C@@]34C (some centres not stated)
inactive: Potency (C33A) | Potency (CAOV3) | outcome (CASKI) | Potency (Es-2) | Potency (HeLa) | Potency (Hek293T) | Potency (JEG-3) | Potency (OV90) | Potency (PA-1) | Potency (SKOV3) | Potency (Tov-21-G) | Potency (Tov112D)

CC(C)=C1CC2[C@](C)(CC[C@@H](OC(=O)C3(C)OC3C)[C@@]2(C)O)CC1=O (some centres not stated)
inactive: Potency (C33A) | Potency (CAOV3) | outcome (CASKI) | Potency (Es-2) | Potency (HeLa) | Potency (Hek293T) | Potency (JEG-3) | Potency (OV90) | Potency (PA-1) | Potency (SKOV3) | Potency (Tov-21-G) | Potency (Tov112D)

C=C1CCC2[C@](C)(CCC[C@]2(C)C(=O)O)[C@H]1CC/C(C)=C/C(=O)OC (some centres not stated)
inactive: Potency (C33A) | Potency (CAOV3) | outcome (CASKI) | Potency (Es-2) | Potency (HeLa) | Potency (Hek293T) | Potency (JEG-3) | Potency (OV90) | Potency (PA-1) | Potency (SKOV3) | Potency (Tov-21-G) | Potency (Tov112D)

Cc1cc(=O)oc2cc(NC(=O)[C@H](CCC(=O)O)NC(=O)[C@H](CC(C)C)NC(=O)[C@H](CC(C)C)NC(=O)OCc3ccccc3)ccc12 (Cbz-Leu-Leu-Glu-{AMC})
inactive: Potency (C33A) | Potency (CAOV3) | outcome (CASKI) | Potency (Es-2) | Potency (HeLa) | Potency (Hek293T) | Potency (JEG-3) | Potency (OV90) | Potency (PA-1) | Potency (SKOV3) | Potency (Tov-21-G) | Potency (Tov112D)

C=CC1(C)CC=C2C(CCC3C(C)(C(=O)O)CCCC23C)C1 (configuration not stated)
inactive: Potency (C33A) | Potency (CAOV3) | outcome (CASKI) | Potency (Es-2) | Potency (HeLa) | Potency (Hek293T) | Potency (JEG-3) | Potency (OV90) | Potency (PA-1) | Potency (SKOV3) | Potency (Tov-21-G) | Potency (Tov112D)

CCCNCCOc1ccc(NC(=O)c2c[nH]c3c2C(=O)CCC3)cc1F
inactive: Potency (C33A) | Potency (CAOV3) | outcome (CASKI) | Potency (Es-2) | Potency (HeLa) | Potency (Hek293T) | Potency (JEG-3) | Potency (OV90) | Potency (PA-1) | Potency (SKOV3) | Potency (Tov-21-G) | Potency (Tov112D)

CC(C)c1c(NC(=O)Nc2ccc(Cl)cc2)c(=O)n(-c2ccccc2)n1C
inactive: Potency (C33A) | Potency (CAOV3) | outcome (CASKI) | Potency (Es-2) | Potency (HeLa) | Potency (Hek293T) | Potency (JEG-3) | Potency (OV90) | Potency (PA-1) | Potency (SKOV3) | Potency (Tov-21-G) | Potency (Tov112D)

CC1(C)Oc2ncnc(N)c2N=C1c1ccc(C2CCC(CC(=O)O)CC2)cc1 (configuration not stated)
inactive: Potency (C33A) | Potency (CAOV3) | outcome (CASKI) | Potency (Es-2) | Potency (HeLa) | Potency (Hek293T) | Potency (JEG-3) | Potency (OV90) | Potency (PA-1) | Potency (SKOV3) | Potency (Tov-21-G) | Potency (Tov112D)

CC(=O)OC[C@@]12C(=O)C[C@@H](C)[C@]3(C[C@@H](c4ccoc4)OC3=O)[C@H]1CC[C@H](OC(C)=O)[C@]21CO1
inactive: Potency (C33A) | Potency (CAOV3) | outcome (CASKI) | Potency (Es-2) | Potency (HeLa) | Potency (Hek293T) | Potency (JEG-3) | Potency (OV90) | Potency (PA-1) | Potency (SKOV3) | Potency (Tov-21-G) | Potency (Tov112D)

CC(C)C1C(OC(=O)/C=C/c2ccccc2)CC2(C)OC2CCC2(C)OC2C1O (configuration not stated)
inactive: Potency (C33A) | Potency (CAOV3) | outcome (CASKI) | Potency (Es-2) | Potency (HeLa) | Potency (Hek293T) | Potency (JEG-3) | Potency (OV90) | Potency (PA-1) | Potency (SKOV3) | Potency (Tov-21-G) | Potency (Tov112D)

COc1cc(O)cc(C)c1C(=O)O[C@H]1[C@@H](O)[C@@H](n2ccc(=O)[nH]c2=O)O[C@@H]1CO
inactive: Potency (C33A) | Potency (CAOV3) | outcome (CASKI) | Potency (Es-2) | Potency (HeLa) | Potency (Hek293T) | Potency (JEG-3) | Potency (OV90) | Potency (PA-1) | Potency (SKOV3) | Potency (Tov-21-G) | Potency (Tov112D)

N[C@@H](CCNCc1ccc(Cl)cc1)C(=O)N1CCCCC1
inactive: Potency (C33A) | Potency (CAOV3) | outcome (CASKI) | Potency (Es-2) | Potency (HeLa) | Potency (Hek293T) | Potency (JEG-3) | Potency (OV90) | Potency (PA-1) | Potency (SKOV3) | Potency (Tov-21-G) | Potency (Tov112D)

NC1Nc2ccccc2C1(N)CC1NC(=O)C(Cc2ccccc2)NC(=O)C(Cc2ccccc2)NC1=O (configuration not stated)
inactive: Potency (C33A) | Potency (CAOV3) | outcome (CASKI) | Potency (Es-2) | Potency (HeLa) | Potency (Hek293T) | Potency (JEG-3) | Potency (OV90) | Potency (PA-1) | Potency (SKOV3) | Potency (Tov-21-G) | Potency (Tov112D)
